From PubChem BioAssay (Tox21)
“And” between values parts separate entries of the source, which are not always exact repeats. Identical values can stand only once. Records with an inconclusive call do not appear. A call without a number means that no potency is given here. More than one record can exist for a structure, and the calls need not agree. The source made the active and inactive calls. The call rests on the fitted dose curve; in most records, active means well fitted inhibition curve with a large enough effect in the repeat runs; inconclusive means weak or mixed curves; inactive means no such curve, though single readings can be large or run the other way.
Potency means the concentration at half of the fitted maximal effect.

The compounds below were run against Cytochrome P450 3A4 (Homo sapiens) (UniProt P08684) (assay: Cytochrome P450 Family 3 Subfamily A Member 4 (CYP3A4) small molecule antagonists: luciferase reporter qHTS assay (AID 1671201; further: nearly all actives have a fitted effect of over 50% in size)). Settings: P450-Glo CYP3A4 enzyme, luciferin luminescence, 1 h; series mostly up to 115 µM.
Chain of Cytochrome P450 3A4 (Homo sapiens) (P08684 whole entry, looked up): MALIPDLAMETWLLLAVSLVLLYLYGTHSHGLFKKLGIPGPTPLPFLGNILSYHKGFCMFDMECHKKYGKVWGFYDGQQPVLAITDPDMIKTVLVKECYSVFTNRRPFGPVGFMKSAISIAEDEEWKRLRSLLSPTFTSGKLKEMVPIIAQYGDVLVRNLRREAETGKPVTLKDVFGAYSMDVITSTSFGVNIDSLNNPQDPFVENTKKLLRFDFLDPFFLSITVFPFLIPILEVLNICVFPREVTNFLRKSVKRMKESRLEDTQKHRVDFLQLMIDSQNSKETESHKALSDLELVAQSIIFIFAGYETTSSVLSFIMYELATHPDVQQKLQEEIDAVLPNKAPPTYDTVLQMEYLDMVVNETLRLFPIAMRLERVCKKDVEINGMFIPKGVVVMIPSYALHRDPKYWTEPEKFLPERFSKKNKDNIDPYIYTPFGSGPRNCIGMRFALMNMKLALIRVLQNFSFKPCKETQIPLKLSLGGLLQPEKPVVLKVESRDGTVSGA
Summary of the method: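 Enzyme and proluciferin substrate are mixed with test chemicals for 10 min, then NADPH regeneration system drives turnover for 1 h at room temperature. A detection reagent halts the reaction; luminescence after 20 min gives relative activity.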
With `O=NN1CCCCCCC1` the Potency was “inactive”.
For `C#CCN(C)[C@H](C)Cc1ccccc1`, the Potency was “inactive”.
With `C=C(C)CCl` the Potency was “inactive”.
For `Cc1cc(-c2cc(C)c(N)c(C)c2)cc(C)c1N`, the Potency was 34.9 µM (active).
For `O=C1CCCN1`, the Potency was 7.17 µM (active) and inactive.
`C1CC2OC2CC1C1CO1` (configuration not stated) was tested, and the Potency was “inactive”.
`[O-][Cl+2]([O-])O` was tested, and the Potency was “inactive”.
For `O=c1ccc(=O)[nH][nH]1`, the Potency was “inactive”.
`COc1ccc2c3c1O[C@H]1[C@@H](O)C=C[C@H]4[C@@H](C2)N(C)CC[C@@]341` was tested, and the Potency was “inactive”.
`CC(=O)C=C(C)C` was tested, and the Potency was “inactive”.
In the case of `Cc1ccccc1O`, the Potency is reported as “inactive”.
In the case of `CC(C)(C)OOC(=O)c1ccccc1`, the Potency is reported as “inactive”.
For `O=c1n(Cl)c(=O)n(Cl)c(=O)n1Cl`, the Potency was “inactive”.
In the case of `CCN(CC)c1ccccc1`, the Potency is reported as “inactive”.
With `Cc1ccc([N+](=O)[O-])cc1C` the Potency was “inactive”.
`c1ccc(OP(Oc2ccccc2)Oc2ccccc2)cc1` was tested, and the Potency was “inactive”.
With `CC(C)N1C(=O)c2ccccc2NS1(=O)=O` the Potency was “inactive”.
In the case of `ClCc1cccnc1`, the Potency is reported as “inactive”.
With `O=S(=O)(c1ccc(O)cc1)c1ccc(O)cc1` the Potency was “inactive”.
`CC(C#N)CCC#N` (configuration not stated) was tested, and the Potency was “inactive”.
For `CCc1cccc(C)c1N(C(=O)CCl)C(C)COC` (configuration not stated), the Potency was “inactive”.
For `CCCCN(CCCC)SN(C)C(=O)Oc1cccc2c1OC(C)(C)C2`, the Potency was 14.4 µM (active) and 12.6 µM (active).
`C=CCO` was tested, and the Potency was “inactive”.
For `C1CN2CCN1CC2`, the Potency was “inactive”.
With `COCCl` the Potency was “inactive”.
`CN(C)CCO` was tested, and the Potency was “inactive”.
With `[N-]=[N+]=[N-]` the Potency was “inactive”.
For `O=NN1CCCC1`, the Potency was “inactive”.
With `ClCCBr` the Potency was “inactive”.
For `O=c1[nH]c2ccccc2c(=O)o1`, the Potency was “inactive”.
`CC(C)NC(=O)N1CC(=O)N(c2cc(Cl)cc(Cl)c2)C1=O` was tested, and the Potency was “inactive”.
For `CCCCN(CC)C(=O)SCCC`, the Potency was “inactive”.
